The record followed here is ChEMBL document CHEMBL3988442, “University of Dundee, Small-Polar-MMV Screening Library” (2021).

For some of these results: Potency and affinity values are given separately.

Common to all, as to parameters: scale not given: direction of the effect not stated beside the values
Experiment [1] addresses Protein translocase subunit SecA (Escherichia coli (strain K12)) (UniProt P10408). Briefly: Assay to Identify E. coli SecA ATPase Inhibitors. In kind it is functional. To be noted: 30 µM.
In experiment [2] the target is T1, Ubiquitin-activating enzyme e1, putative (Leishmania donovani (strain BPK282A1)) (UniProt E9BSI1).
T1 sequence (whole entry): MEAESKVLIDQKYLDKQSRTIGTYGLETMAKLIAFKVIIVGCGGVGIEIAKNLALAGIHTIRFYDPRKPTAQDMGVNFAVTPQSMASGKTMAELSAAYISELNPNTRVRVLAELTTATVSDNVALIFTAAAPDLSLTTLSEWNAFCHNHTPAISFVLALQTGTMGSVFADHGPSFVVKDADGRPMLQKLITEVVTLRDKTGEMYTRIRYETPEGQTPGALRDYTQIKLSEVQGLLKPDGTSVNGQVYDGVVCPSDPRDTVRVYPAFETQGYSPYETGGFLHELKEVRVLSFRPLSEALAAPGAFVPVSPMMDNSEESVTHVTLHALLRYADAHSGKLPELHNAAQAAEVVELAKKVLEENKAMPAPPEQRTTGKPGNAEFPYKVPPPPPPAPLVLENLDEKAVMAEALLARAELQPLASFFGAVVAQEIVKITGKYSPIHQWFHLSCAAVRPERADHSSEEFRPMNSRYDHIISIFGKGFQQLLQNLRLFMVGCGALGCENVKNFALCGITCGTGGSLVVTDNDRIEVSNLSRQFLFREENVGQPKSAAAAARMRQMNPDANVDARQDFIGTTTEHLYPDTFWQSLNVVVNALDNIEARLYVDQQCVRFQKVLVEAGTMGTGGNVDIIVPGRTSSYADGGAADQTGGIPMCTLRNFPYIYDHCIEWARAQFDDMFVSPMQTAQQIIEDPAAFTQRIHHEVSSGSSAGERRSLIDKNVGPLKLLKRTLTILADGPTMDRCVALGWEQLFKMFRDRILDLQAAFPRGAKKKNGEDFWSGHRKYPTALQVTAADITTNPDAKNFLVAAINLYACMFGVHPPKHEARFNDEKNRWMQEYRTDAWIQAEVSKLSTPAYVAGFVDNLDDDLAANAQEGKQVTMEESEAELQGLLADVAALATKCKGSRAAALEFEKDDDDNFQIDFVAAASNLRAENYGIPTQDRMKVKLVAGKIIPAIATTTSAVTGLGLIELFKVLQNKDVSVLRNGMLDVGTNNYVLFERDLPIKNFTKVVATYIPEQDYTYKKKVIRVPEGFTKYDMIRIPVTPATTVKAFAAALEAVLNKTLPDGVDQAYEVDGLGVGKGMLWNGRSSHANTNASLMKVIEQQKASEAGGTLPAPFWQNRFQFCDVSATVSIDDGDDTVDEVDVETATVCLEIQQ
Briefly: Leishmania donovani Ubiquitin Activating Enzyme (LdE1). The experiment is classed as functional. As to conditions: 30 µM.

The target in experiment [3] is T2, Aspartate--tRNA(Asp/Asn) ligase (Mycobacterium tuberculosis (strain ATCC 25618 / H37Rv)) (UniProt P9WFW3). Note: in the data most compounds retested in dose-response had high values.
T2 sequence (whole entry): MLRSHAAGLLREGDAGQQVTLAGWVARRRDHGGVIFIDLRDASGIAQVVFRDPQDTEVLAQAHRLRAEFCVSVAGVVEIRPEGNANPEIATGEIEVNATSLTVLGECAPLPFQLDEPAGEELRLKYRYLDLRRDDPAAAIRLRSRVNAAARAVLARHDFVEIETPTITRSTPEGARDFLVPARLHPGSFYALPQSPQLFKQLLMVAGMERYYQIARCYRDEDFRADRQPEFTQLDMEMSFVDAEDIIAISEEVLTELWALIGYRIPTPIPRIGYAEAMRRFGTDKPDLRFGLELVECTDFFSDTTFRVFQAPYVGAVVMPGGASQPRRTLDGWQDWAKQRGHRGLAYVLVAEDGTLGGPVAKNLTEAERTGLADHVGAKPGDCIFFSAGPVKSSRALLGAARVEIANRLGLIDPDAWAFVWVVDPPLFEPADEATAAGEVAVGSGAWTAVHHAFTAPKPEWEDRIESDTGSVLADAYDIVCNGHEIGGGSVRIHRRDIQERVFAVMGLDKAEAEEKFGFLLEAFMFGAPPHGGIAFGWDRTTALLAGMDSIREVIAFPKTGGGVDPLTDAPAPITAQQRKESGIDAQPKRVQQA
Briefly: Assay for Asp RNA synthetase-1 from Mycobacterium tuberculosis. The experiment is classed as functional. To be noted: 30 µM.

The target of experiment [4] is AMP-activated protein kinase, AMPK (Homo sapiens) (UniProt P54646+O43741+P54619+Q9UGJ0+Q9Y478+Q13131+Q9UGI9). In words: AMP-dependent Kinase enzyme assay. An in vitro enzyme assay that detects ADP turnover that is directly proportional to AMPK activity. This uses naive AMPK that is activated during the assay with MK-8722. The experiment is classed as functional. As to conditions: 30 µM.

For experiment [5], the target named is Sialic acid-binding Ig-like lectin 9 (Homo sapiens) (UniProt Q9Y336). In words: Hs-Siglec9 ALPHAscreen SOP 20170721. As to conditions: 10 µM. (In general: Bead proximity is the source of the signal in Alpha formats.)
For another experiment, the system named is Trypanosoma cruzi. Briefly: Trypanosoma cruzi phosphomannomutase and mannose-1-phosphate guanylyltransferase assay. The experiment is classed as functional. To be noted: 10 µM.
Experiment [6] addresses T3, Arginase-2, mitochondrial (Homo sapiens) (UniProt P78540).
T3 sequence (whole entry): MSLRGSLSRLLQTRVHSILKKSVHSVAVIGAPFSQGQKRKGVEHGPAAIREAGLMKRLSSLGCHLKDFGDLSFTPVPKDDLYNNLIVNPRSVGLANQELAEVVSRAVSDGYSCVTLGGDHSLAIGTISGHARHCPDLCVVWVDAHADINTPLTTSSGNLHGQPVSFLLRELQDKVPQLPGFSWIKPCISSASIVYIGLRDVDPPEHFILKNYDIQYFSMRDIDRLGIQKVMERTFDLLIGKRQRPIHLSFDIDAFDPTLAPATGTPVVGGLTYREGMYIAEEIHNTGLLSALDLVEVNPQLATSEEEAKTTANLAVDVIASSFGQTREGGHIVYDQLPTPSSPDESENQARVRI
In words: in vitro enzyme assay to detect the production of urea directly proportional to the activity of Arginase II. Note: in the data most compounds retested in dose-response had high values. In kind it is functional. To be noted: 33.3 µM.

Experiment [7] concerns the target T4, Proteasome subunit beta (Trypanosoma cruzi) (UniProt O96673).
T4 sequence (whole entry): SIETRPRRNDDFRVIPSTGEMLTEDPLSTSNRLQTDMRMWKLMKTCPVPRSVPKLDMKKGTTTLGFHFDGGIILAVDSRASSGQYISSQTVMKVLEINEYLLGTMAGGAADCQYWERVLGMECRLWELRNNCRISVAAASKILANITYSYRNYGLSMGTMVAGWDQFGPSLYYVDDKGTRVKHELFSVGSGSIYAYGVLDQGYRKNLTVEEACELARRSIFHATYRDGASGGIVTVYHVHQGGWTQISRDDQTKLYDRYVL
In words: Trypanosoma cruzi proteasome chymotrypsin-like activity (TcProtChymo) assay. Note: in the data most compounds retested in dose-response had high values. In kind it is functional. As to conditions: 9.37 µM.

For a further experiment, the species on record is Homo sapiens. Briefly: To identify inhibition of the IFN signalling (Jak-Stat) pathway via expression of an eGFP reporter gene under the control of an IFN-stimulated response element (ISRE) containing MxA promoter. The experiment is classed as functional. To be noted: 30 µM.
Experiment [8] concerns the target Shiga toxin 2 (Escherichia coli O157:H7) (UniProt P09385+P09386). In words: E. coli 0.157:H7 Shiga Toxin SOP - stx2 screening assay. The experiment is classed as functional. As to conditions: 30 µM.
Experiment [9] addresses T5, Tyrosyl-tRNA synthetase, putative (Trypanosoma cruzi (strain CL Brener)) (UniProt Q4DSP6).
T5 sequence (whole entry): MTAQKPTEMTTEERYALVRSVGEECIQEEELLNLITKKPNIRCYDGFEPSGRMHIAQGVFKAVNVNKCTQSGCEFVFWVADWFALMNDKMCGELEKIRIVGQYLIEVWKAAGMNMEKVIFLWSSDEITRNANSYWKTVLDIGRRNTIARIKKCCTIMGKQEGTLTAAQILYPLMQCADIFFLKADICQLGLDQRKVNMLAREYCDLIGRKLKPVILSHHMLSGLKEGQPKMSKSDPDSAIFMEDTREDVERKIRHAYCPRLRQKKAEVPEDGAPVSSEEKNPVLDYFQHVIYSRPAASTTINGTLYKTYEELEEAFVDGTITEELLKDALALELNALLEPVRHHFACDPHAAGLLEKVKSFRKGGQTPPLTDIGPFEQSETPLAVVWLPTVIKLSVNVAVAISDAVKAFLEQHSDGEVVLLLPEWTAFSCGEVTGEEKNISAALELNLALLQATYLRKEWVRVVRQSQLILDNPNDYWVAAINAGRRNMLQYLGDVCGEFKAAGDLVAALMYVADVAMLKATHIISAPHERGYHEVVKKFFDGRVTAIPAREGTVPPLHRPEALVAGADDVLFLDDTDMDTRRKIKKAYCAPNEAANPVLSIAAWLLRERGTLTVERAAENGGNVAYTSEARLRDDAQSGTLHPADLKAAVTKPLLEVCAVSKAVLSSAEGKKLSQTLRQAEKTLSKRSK
In words: Trypanosoma cruzi tyrosyl tRNA synthetase (TcYRS) _High Tyrosine SOP. Note: in the data most compounds retested in dose-response had high values. The experiment is classed as functional. As to conditions: 30 µM.

Experiment [10] has as its target T5, Tyrosyl-tRNA synthetase, putative (Trypanosoma cruzi (strain CL Brener)). In words: Trypanosoma cruzi tyrosyl tRNA synthetase (TcYRS) SOP. In kind it is functional. As to conditions: 30 µM.
The target in experiment [11] is Chromo domain-containing protein 1 (Saccharomyces cerevisiae (strain ATCC 204508 / S288c) (Baker's yeast)) (UniProt P32657). Briefly: ScCHD-1 Enzyme Inhibition Assay. Note: in the data most compounds retested in dose-response had high values. The experiment is classed as functional. As to conditions: 30 µM.
Chain of Chromo domain-containing protein 1 (Saccharomyces cerevisiae (strain ATCC 204508 / S288c) (Baker's yeast)) (P32657 whole entry, the tested form may be a part): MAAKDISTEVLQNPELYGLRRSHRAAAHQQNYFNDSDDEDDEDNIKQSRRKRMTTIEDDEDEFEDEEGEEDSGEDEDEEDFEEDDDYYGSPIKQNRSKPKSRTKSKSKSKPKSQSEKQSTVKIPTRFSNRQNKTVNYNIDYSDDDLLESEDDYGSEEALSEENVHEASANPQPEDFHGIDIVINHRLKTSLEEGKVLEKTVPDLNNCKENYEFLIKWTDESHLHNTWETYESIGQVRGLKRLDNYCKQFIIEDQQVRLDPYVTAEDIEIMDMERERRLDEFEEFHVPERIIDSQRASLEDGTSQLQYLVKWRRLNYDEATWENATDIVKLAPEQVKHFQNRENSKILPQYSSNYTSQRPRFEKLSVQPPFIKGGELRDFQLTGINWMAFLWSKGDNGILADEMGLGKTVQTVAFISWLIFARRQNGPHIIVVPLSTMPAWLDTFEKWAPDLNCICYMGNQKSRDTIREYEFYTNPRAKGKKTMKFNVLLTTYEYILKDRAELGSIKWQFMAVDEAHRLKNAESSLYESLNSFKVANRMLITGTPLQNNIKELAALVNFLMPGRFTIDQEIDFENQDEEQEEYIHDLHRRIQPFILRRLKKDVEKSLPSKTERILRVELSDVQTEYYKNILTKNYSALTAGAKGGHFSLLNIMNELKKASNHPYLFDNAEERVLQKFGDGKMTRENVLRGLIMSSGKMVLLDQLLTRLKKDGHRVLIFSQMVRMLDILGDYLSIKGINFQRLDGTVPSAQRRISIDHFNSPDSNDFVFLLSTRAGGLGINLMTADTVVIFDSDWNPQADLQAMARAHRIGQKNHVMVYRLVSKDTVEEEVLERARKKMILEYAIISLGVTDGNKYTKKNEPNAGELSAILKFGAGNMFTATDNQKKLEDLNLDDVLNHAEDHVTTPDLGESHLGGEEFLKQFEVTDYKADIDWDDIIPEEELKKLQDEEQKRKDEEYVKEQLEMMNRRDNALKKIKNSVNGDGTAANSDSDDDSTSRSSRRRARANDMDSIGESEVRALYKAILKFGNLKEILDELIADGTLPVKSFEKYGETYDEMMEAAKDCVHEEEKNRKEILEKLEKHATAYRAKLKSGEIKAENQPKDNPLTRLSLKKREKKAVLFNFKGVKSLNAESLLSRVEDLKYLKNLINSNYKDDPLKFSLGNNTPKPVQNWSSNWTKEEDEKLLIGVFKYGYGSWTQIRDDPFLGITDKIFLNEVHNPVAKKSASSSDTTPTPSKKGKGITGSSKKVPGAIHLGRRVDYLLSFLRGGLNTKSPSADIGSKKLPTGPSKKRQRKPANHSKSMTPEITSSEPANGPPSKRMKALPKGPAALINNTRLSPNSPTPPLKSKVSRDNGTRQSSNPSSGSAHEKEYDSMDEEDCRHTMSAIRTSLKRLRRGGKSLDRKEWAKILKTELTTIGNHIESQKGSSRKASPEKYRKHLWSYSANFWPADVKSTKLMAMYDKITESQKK

Chain of Sialic acid-binding Ig-like lectin 9 (Homo sapiens) (Q9Y336 whole entry): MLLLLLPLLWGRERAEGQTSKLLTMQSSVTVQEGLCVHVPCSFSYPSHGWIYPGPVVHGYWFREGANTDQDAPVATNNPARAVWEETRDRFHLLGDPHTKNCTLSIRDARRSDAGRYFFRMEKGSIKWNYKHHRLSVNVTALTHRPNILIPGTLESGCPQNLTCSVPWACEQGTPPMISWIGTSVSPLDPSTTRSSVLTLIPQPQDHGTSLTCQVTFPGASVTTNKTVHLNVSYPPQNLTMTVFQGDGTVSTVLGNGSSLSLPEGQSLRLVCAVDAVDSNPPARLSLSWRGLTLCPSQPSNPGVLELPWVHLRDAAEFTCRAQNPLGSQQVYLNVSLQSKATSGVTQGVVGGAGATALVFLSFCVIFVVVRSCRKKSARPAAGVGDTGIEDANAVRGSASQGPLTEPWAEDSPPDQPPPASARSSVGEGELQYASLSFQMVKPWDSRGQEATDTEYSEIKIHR
Chain of Protein translocase subunit SecA (Escherichia coli (strain K12)) (P10408 whole entry): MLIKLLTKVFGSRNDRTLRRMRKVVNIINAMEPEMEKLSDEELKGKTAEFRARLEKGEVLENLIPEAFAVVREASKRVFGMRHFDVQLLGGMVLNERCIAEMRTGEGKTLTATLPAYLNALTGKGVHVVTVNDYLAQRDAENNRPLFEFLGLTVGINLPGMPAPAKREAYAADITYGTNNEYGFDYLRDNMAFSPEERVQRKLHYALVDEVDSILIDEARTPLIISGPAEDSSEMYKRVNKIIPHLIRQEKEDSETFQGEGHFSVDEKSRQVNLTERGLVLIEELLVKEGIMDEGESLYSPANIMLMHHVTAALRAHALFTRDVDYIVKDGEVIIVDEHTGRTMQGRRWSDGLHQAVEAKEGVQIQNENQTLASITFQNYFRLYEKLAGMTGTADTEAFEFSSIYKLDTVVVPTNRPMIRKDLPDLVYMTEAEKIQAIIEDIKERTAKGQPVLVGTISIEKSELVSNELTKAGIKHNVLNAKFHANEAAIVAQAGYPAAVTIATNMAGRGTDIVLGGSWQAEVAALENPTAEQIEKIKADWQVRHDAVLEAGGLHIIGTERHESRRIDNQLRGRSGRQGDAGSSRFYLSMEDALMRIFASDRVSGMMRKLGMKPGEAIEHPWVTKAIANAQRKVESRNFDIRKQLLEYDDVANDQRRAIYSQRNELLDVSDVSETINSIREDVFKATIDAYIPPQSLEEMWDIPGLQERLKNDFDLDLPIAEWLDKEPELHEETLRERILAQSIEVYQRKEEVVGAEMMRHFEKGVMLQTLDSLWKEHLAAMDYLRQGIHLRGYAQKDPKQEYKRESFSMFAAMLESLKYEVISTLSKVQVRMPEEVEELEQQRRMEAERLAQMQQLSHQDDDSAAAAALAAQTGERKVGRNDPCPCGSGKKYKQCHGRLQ

`CC(C)=CCN1C(=O)[C@H]2CC[C@@H]1CN(Cc1cccnc1N)C2`: the Percent Effect in experiment [1] is 5.73%; in experiment [2], 4.17%; in [3], 4.65%; in experiment [4], 1.92%; in [5], 2%; in the experiment on Trypanosoma cruzi it was -5.34%. Further, the Percent Effect in experiment [6] was 3.53%; in experiment [7], 23.7%; in the experiment listed under Homo sapiens it was 7.39%; in experiment [8] it was -25.3%; in [9], 7.37%; in experiment [10], 2.56%. Besides, the Percent Effect in [11] worked out at 2.83%.
Turning to `Cc1noc(C)c1CN1CC[C@H]2C[C@@H](c3ccncn3)O[C@@H]2C1`, the Percent Effect is -2.74% in [1]; 8.11% in [2]; -3.25% in experiment [3]; 5.49% in [4]; 1.24% in [5]; 5.57% in the experiment on Trypanosoma cruzi. Besides, the Percent Effect in [6] is -2.87%; in [7], 14.2%; in the experiment listed under Homo sapiens it was 17.1%; in [8], 5.98%; in experiment [9], 2.16%; in experiment [10], 17.9%. The Percent Effect in experiment [11] was 2.76%.
With `Cc1nc(CN2C[C@@H]3OCCN(c4ncc(F)cn4)[C@@H]3C2)cs1`, the Percent Effect in experiment [1] is 0.0245%; in experiment [2], 5.33%; in [3], -1.08%; in experiment [4], 7.05%; in experiment [5] it was 2.47%; in the experiment on Trypanosoma cruzi, -1.74%. Besides, the Percent Effect in experiment [6] is -58.6%; in [7] it was 11.3%; in the experiment listed under Homo sapiens, -21.1%; in [8], 2.24%; in experiment [9] it was 4.17%; in [10], 15%. Moreover, the Percent Effect in experiment [11] was -7%.
On to `Cc1noc(C)c1CN1CC[C@@H]2O[C@@H](COCC(C)C)CC[C@@H]21`, for which the Percent Effect is -2.23% in experiment [1]; 0% in [2]; -1.08% in [3]; 1.3% in [4]; 5.58% in experiment [5]; -1.16% with Trypanosoma cruzi. For the same compound, the Percent Effect was -49.3% in experiment [6]; 2.22% in [7]; 8.8% in the experiment listed under Homo sapiens; 2.31% in experiment [8]; 2.08% in [9]; 2.5% in [10]. Also, the Percent Effect in experiment [11] was found to be 1.48%.
